D1 antagonist: blocks dopamine activation of the human D1 receptor. 360,000 compounds, 3.2% hits. AID 504652. activity change, negative = inhibition, % at 10 µM. HEK293 TREx D1 cells, calcium flux, dopamine EC80; active compounds read low. P21728; in the data active = activity change below about -30%; also: % is scaled to controls: 0 for no effect and ±100 for the full control effect
Target sequence (P21728 whole entry, looked up): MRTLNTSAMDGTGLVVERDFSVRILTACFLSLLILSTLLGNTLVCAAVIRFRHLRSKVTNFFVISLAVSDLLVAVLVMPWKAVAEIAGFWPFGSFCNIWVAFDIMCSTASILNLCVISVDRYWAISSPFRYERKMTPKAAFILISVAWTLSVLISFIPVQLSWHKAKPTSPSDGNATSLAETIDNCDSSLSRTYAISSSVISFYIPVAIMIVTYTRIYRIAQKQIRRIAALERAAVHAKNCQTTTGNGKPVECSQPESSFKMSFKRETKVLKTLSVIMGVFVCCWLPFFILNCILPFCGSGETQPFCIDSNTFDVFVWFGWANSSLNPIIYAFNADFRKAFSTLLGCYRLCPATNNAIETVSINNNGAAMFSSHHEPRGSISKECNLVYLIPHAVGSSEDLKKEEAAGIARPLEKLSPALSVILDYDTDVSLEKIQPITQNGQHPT
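HEK293 T-REx cells expressing inducible, force-coupled D1 receptor; no-wash Ca dye, 30–90 min RT. Cmpd → 180 s read at 1 Hz → EC80 DA → 180 s read.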
D1 PAM: enhances dopamine response at the human D1 receptor; P21728; HEK293 TREx D1 cells, calcium flux, dopamine EC20 potentiation; potentiation, % at 10 µM; 360,000 compounds, 0.036% hits; AID 504651; in the data active = potentiation above about 30%; also: 0% is about no effect
TRPV1 PAM: enhances activation of the human vanilloid receptor TRPV1 | 320,000 compounds, 0.02% hits | TRPV1-expressing cells, Fluo-8 calcium influx, capsaicin EC20 potentiation | Q8NER1 | potentiation, % at 8.33 µM | AID 540277; in the data active = potentiation above about 80%; inconclusive = between about 30% and that limit; also: 0% is about no effect
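Fluo-8 calcium influx in TRPV1-expressing cells, kinetic read (ex 480/em 520 nm). Compound added and read 3 min for agonist activity, followed by capsaicin at EC20 final and 2 min further read for enhancement.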
TRPV1 agonist: human TRPV1 agonism | TRPV1-expressing cells, Fluo-8 calcium influx, agonist mode | 320,000 compounds, 0.19% hits | activation, % at 8.33 µM; in the data active = activation above about 80%; inconclusive = between about 30% and that limit; also: 0% is about no effect
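Fluo-8 calcium influx in TRPV1-expressing cells, kinetic read (ex 480/em 520 nm). Compound added and read 3 min for agonist activity, followed by capsaicin at EC20 final and 2 min further read for enhancement.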
D1 ag: human D1 receptor agonism. P21728. HEK293 T-REx D1 cells, calcium flux, agonist mode. activation, % at 2 µM. 360,000 compounds, 1% hits. AID 504660; in the data active = activation above about 30%; also: 0% is about no effect
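Tetracycline-induced HEK293 TREx D1 cells, force-coupled to calcium signalling, were dye-loaded with a no-wash calcium kit. Compound was pin-added after a 10 s baseline. Fluorescence was read kinetically at 1 cycle/s for 180 s, with calcium rises flagged as agonism.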
* = called active by the depositor; i = inactive; ? = inconclusive; · = not tested or not shown; ! = repeats disagree. In the library only some 4.2% were active in any assay of this set; here they are far more common.

SMILES	D1 antagonist	D1 PAM	TRPV1 PAM	TRPV1 agonist	D1 ag
COC(=O)c1ccc(OS(=O)(=O)c2ccc(NC(C)=O)cc2)cc1	-34.7*	-8.2	-1.2	-4.6	21.3
O=C(CCC1N=C2c3ccccc3N=C(SCc3cccc(F)c3)N2C1=O)NCCc1ccccc1 (stereo not given)	-7.4	-4.4	·	·	3.6
O=C1OC2(CCCCC2)CC2=C1C1O[C@](CCCCN3C(=O)c4ccccc4C3=O)(Cc3ccccc31)O2	-9.1	-3.2	i	i	3.3
CC(C)Cn1cc(NC(=O)N2CCN(c3ccccc3F)CC2)c2ccccc2c1=O	-4.5	-6.8	·	·	-0.6
O=C(NC1CCCC1)c1ccc(CSc2nc3ccncc3n2Cc2cccc(F)c2)cc1	-19.5	-2.0	·	·	1.7
CCc1c(C)sc(NC(=O)c2cc(-c3cccc(Cl)c3)on2)c1C#N	7.1	-0.5	·	·	2.5
COCc1cc(=O)[nH]c(/N=C(\N)Nc2ccccc2C)n1	10.9	-1.5	-5.3	-0.6	0.7
Cc1ccc(C)c(N2CCN(C(=O)c3cnn(C(C)(C)C)c3C3CCN(C(=O)OC(C)(C)C)CC3)CC2)c1	11.2	3.5	·	·	5.2
COc1ccc(CN2CCN(CC(=O)Nc3ccccc3C(=O)NC3CC3)CC2)cc1F	-6.0	-4.9	4.6	0.6	1.5
CCN(CC)Cc1c(O)ccc2c1O/C(=C\C=C\c1ccccc1)C2=O	8.4	0.2	3.1	14.2	48.8*
CCC(C(=O)Nc1ccc(C)cc1)c1ccccc1 (stereo not given)	11.5	-0.4	-2.6	?	11.8
Cc1ccsc1C(=O)NCC(=O)OCc1ccccc1	-30.2*	-7.5	-14.2	15.8	2.6
Cc1cccc(C)c1NC(=O)COC(=O)CNC(=O)C1CCCCC1	-31.4*	-7.1	-14.7	3.0	0.1
COc1ccc(NC(=O)CN2C(=O)CSc3ccc(S(=O)(=O)N(C)C)cc32)cc1Cl	-14.8	-2.9	·	·	2.0
O=C(CCC1CCCN(C(=O)c2cc(C3CC3)[nH]n2)C1)N1CCN(c2ccccn2)CC1 (stereo not given)	-31.6*	0.1	-5.7	2.1	2.9
Cc1c2cnn(CC(=O)NCc3ccc(F)cc3)c(=O)c2c(C)n1Cc1ccccc1Cl	-6.2	-0.9	·	·	1.5
Cc1ccc(OCC(=O)NCC(=O)OCc2cc(=O)n3nc(C)sc3n2)cc1	-0.3	-3.8	·	·	1.0
COc1ccc(OCc2cc(C(=O)N3CCCCCC3)no2)c(Cl)c1	0.0	-9.3	-9.3	7.4	4.3
CCOC(=O)N1CCc2c(sc3c2c(=O)n(-c2ccc(Cl)cc2)c(=O)n3Cc2cccc(OC)c2)C1	-6.9	-1.9	·	·	1.6
COc1ccccc1NC(=O)NNC(=O)c1cc2ccccc2cc1O	-34.3*	-11.4	8.6	5.6	17.1
O=C(Nc1ccc(/C=C/c2nc3ccccc3o2)cc1)c1c(F)cccc1F	-41.9*	-10.2	5.4	19.2	8.4
O=Nc1c(-c2c(O)[nH]c3cc(Br)ccc23)[nH]c2ccccc12	-56.7*	-9.1	8.8	27.6	8.8
CC(=O)C1=C(c2ccc(Cl)cc2)N(C(C)=O)n2c(nnc2C2CCCCC2)S1	·	-1.8	·	·	1.4
Cc1ccccc1-n1c(-c2ccco2)n[nH]c1=S	7.0	-0.3	3.5	1.2	4.2
CCOC(=O)c1ccc(/C=C2/C=C(c3ccccc3)N(c3ccc(Cl)c(C(=O)O)c3)C2=O)cc1	4.1	-1.2	-5.6	12.9	102.9*
SMILES	D1 antagonist	D1 PAM	TRPV1 PAM	TRPV1 agonist	D1 ag
COc1ccc(C23CC4CC(CC(C4)C2)C3)cc1C(=O)NCCN(C)C	0.3	-0.8	-8.0	6.6	39.4*
O=C(O)/C=C/C(=O)Nc1ccc(Oc2ccc(NC(=O)/C=C/C(=O)O)cc2)cc1	2.2	-4.3	0.5	-1.0	0.6
CCN(CC)CCOC(=O)c1ccc(NC(=O)CCCN2C(=O)/C(=C\c3cccs3)SC2=S)cc1	-65.9*	-20.9	-1.5	7.4	22.6
CC(=O)Nc1ccc(S(=O)(=O)Oc2cccc(N3C(=O)C4CC=CCC4C3=O)c2)cc1 (stereo not given)	-15.2	-0.1	1.3	3.0	12.6
CC1CCN(c2csc3ccc(F)cc3c2=O)CC1	12.1	-0.7	·	·	3.0
CCOC(=O)/C(C#N)=C/C=C1\C=Cc2ccccc2N1CC	10.8	-2.5	3.6	10.0	11.1
O=C(NCc1ccccc1)c1c(Cl)nc(Cl)c(Cl)c1Cl	-42.5*	-10.2	-11.4	1.2	0.4
O=C(/C=C/c1cccc([N+](=O)[O-])c1)Nc1cccc(NC(=O)c2cccs2)c1	-46.1*	0.2	18.2	-3.1	1.5
CCOc1ccc(CC(=O)C2C(=O)CCCC2=O)cc1OCC	-42.0*	-3.2	-2.4	-1.7	5.2
N#CN1CCC(N[S+](=O)([O-])c2cccc(F)c2)CC1	-19.8	13.4	·	·	1.5
CCOC(=O)C1CCC(CN(Cc2cccc(Br)c2)S(=O)(=O)c2ccc(C)cc2)CC1 (stereo not given)	21.6	-0.3	·	·	32.3*
COc1ccc(CCNc2oc(COc3ccccc3F)nc2C#N)cc1	-66.9*	-10.2	16.1	15.2	2.8
CCCOc1ccc(C(=O)Nc2ccc(S(=O)(=O)N3CCN(C)CC3)cc2)cc1	-72.5*	-11.0	1.3	-5.6	9.7
CCOC(=O)C1CCCN(S(=O)(=O)c2ccc3[nH]c(=O)oc3c2)C1 (stereo not given)	-40.9*	0.1	·	·	1.0
COc1ccc(NC(=O)NCCCN2CCN(c3ccccc3F)CC2)cc1	-86.2*	-13.0	-14.3	18.6	6.5
OC(CNCCc1ccc(C(F)(F)F)cc1)COc1cccc2ccccc12 (stereo not given)	11.5	6.0	10.6	5.3	42.1*
CS(=O)(=O)N(CC(=O)NCc1ccccc1)C1CCCCC1	-61.4*	-13.9	-19.5	0.7	-1.1
CCCc1nnc(SCCSc2nnc(CCC)n2N)n1N	-31.5*	-1.1	6.7	-0.9	11.6
CC1(c2cccc(Br)c2)NC(=O)N(CC(=O)NC2CCCCC2)C1=O (stereo not given)	-33.6*	-1.9	-5.1	1.1	0.3
CC(NC(=O)c1cccnc1)C(c1cccs1)N1CCN(C)CC1 (stereo not given)	-38.7*	·	3.5	-1.6	3.0
COC(=O)c1ccc(NC(=S)NCCc2cccc(C)c2)cc1	-29.2	-10.1	15.5	?	21.5
CCc1ccccc1N1CC(c2nc3ccccc3n2CC(C)C)CC1=O (stereo not given)	20.8	-2.0	·	·	-1.0
Nc1nc(SCC(=O)Nc2cccc(S(=O)(=O)N3CCCCCC3)c2)n[nH]1	·	-4.5	-2.2	0.3	0.2
CN(CC(=O)Nc1ccc(Cl)cc1)C(=O)c1ccc(N2CCCC2=O)cc1	-39.2*	-7.1	-2.4	-1.8	1.8
CC(=O)Nc1cccc(C(=O)/C=C/c2ccc(/C=C/C(=O)c3cccc(NC(C)=O)c3)cc2)c1	-8.3	-7.3	0.2	-2.3	1.5

Source: PubChem BioAssay (National Center for Advancing Translational Sciences (NCATS))
